In PubChem BioAssay (NCATS):
A number with no mark means an inactive call. Results filed as inconclusive are left out. Entries that show only a call come without a potency. Activity calls are given as the source filed them. The call rests on the fitted dose curve; in most records, active means well fitted curve in the direction sought with a large enough effect; inconclusive means small, poorly fitted or top-dose-only effect, or another doubt; inactive means no such curve, though single readings can be large; an effect the other way counts as inactive or inconclusive.

Columns and labels:
[1] = target: Glutathione peroxidase 1 (Homo sapiens) (UniProt P07203); experiment: Primary qHTS Assay for Inhibitors of Recombinant Selenoprotein Glutathione Peroxidase 1 (GPX1) (AID 1845191); further: nearly all actives have a fitted effect of over 65% in size
Chain of Glutathione peroxidase 1 (Homo sapiens) (P07203 whole entry, looked up): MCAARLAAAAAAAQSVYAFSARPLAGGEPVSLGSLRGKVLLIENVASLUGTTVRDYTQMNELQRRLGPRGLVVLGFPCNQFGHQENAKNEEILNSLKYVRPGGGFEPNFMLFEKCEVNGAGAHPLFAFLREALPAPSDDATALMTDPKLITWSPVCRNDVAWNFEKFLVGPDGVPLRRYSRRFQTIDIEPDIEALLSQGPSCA
Method in brief: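 GR-coupled assay: compounds preincubated 30 min at room temperature with GPX1, then reaction started with CHP; final 10 nM GPX1, 1 mM GSH, 0.5 mM CHP, 0.5 mM NADPH, 100 nM GR, 0.01% BSA, pH 7.5 Tris buffer. NADPH fluorescence (340/450 nm) read at 0 and 15 min.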

[2] = target: Phospholipid hydroperoxide glutathione peroxidase GPX4 (Homo sapiens) (UniProt P36969); experiment: Primary qHTS Assay for Inhibitors of Recombinant Selenoprotein Glutathione Peroxidase 4 (GPX4) (AID 1845192); further: nearly all actives have a fitted effect of over 65% in size; on activity change, negative = inhibition: series mostly up to about 50 µM
Chain of Phospholipid hydroperoxide glutathione peroxidase GPX4 (Homo sapiens) (P36969 whole entry, looked up): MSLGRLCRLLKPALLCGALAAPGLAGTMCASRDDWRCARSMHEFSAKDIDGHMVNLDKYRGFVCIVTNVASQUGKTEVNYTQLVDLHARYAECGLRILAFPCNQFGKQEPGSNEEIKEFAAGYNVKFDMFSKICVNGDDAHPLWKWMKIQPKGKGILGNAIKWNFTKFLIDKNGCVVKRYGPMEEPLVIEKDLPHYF
Method in brief: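 GR-coupled assay: recombinant GPX4 preincubated 30 min with compound at room temperature; final 200 nM GPX4, 1 mM GSH, 0.5 mM cumene hydroperoxide, 0.5 mM NADPH, 100 nM GR, 0.01% BSA, pH 7.5 Tris. NADPH fluorescence (340/450 nm) read at 0 and 15 min.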

[3] = target: Luciferin 4-monooxygenase (Photinus pyralis) (UniProt P08659); experiment: Primary firefly luciferase (FLuc) qHTS assay for identification of artifact compounds. (AID 1845220); further: nearly all actives have a fitted effect of over 60% in size; on activity change, negative = inhibition: series mostly up to about 54 µM
Method in brief: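 Enzymatic FLuc inhibition assay: compounds pre-exposed to luciferin/ATP (10 uM each) for 15 min, then purified P. pyralis enzyme at 10 nM added. Read-out: luminescence at 5 min.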

[4] = Primary fluorescence-based thiol-reactive (MSTI) qHTS assay for identification of artifact compounds. (AID 1845221); further: nearly all actives have a fitted effect of over 65% in size; further: potency means the concentration at half of the fitted maximal effect;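 on activity change, negative = thiol reactive: series mostly up to about 54 µM; thiol-reactive compounds lower the probe fluorescence signal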
Method in brief: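 MSTI probe at 4 uM final in 2% DMSO/PBS pH 7.4; compounds, 1 h at room temperature in dark. Fluorescence Ex/Em 525/598 nm, normalised to Acetyl-MSTI and MSTI, fitted to 4-parameter Hill.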

[5] = test system: Nanoluciferase (engineered Oplophorus gracilirostris luciferase); experiment: Primary Nanoluciferase (NLuc) qHTS assay for identification of artifact compounds. (AID 1845222);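 further: NLuc secreted into diluted conditioned medium of S16 cells; series mostly up to about 54 µM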
Method in brief: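 S16 cell supernatant NLuc, 1:55; cpds qHTS; 15 min RT dark; Nano-Glo substrate 1:100, 5 min; luminescence; Hill fit of % inhibition.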

[6] = Primary redox qHTS assay for identification of artifact compounds. (AID 1845223)
Method in brief: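 Amplex Red (25 uM) and HRP (250 mU/mL) in HBSS, with compounds for 15 min, then 250 uM DTT for 30 min, room temperature, dark. Fluorescence 525/598 nm read; normalized to DMSO and 10 uM DA3003; Hill fit.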

For O=C(O)Cc1nn(Cc2nc3cc(C(F)(F)F)ccc3s2)c(=O)c2nccnc12, the Potency [1] was “inactive”, the Potency [2] was “inactive” and the Potency [3] was “inactive”. The Potency [4] was “inactive”, the Potency [5] was “inactive” and the Potency [6] was “inactive”.
In the case of C=C(C(=O)OC)C1CCC2(C)C(O[C@@H]3O[C@H](CO)[C@@H](O)[C@H](O)[C@H]3O)CC(=O)C(C)C2C1O (stereo partly specified), the Potency [1] is reported as “inactive”, the Potency [2] is reported as “inactive” and the Potency [3] is reported as “inactive”. The Potency [4] was 4.12 µM (active), the Potency [5] was “inactive” and the Potency [6] was “inactive”.
For C=CC1C(O[C@@H]2O[C@H](CO)[C@@H](O)[C@H](O)[C@H]2O)OC=C(C(=O)OC)C1CC(=O)O (stereo partly specified), the Potency [1] was “inactive”, the Potency [2] was “inactive” and the Potency [3] was “inactive”. For the same molecule, the Potency [4] was “inactive”, the Potency [5] was “inactive” and the Potency [6] was “inactive”.
In the case of COc1ccccc1[C@@H]1C2=C(CC(C)(C)CC2=O)Nc2n[nH]c(C(F)(F)F)c21, the Potency [1] is reported as “inactive”, the Potency [2] is reported as “inactive” and the Potency [3] is reported as “inactive”. The Potency [4] was “inactive”, the Potency [5] was “inactive” and the Potency [6] was “inactive”.
CC(C)(C)NCc1cc(Nc2ccnc3cc(Cl)ccc23)c2c(c1O)CCCC2 gave an activity, negative = inhibition [1] of -7.83% [at 0.4 µM], an activity change, negative = inhibition [2] of -7.38% [at 0.409 µM] and an activity change, negative = inhibition [3] of -4.19% [at 0.464 µM]. The activity change, negative = thiol reactive [4] was -13.7% [at 0.461 µM], the activity, negative = inhibition [5] was 1.02% [at 0.464 µM] and the redox activity (% of DA3003) [6] was -4.12% [at 0.461 µM].
For COc1cc(/C=C/C(=O)O[C@H]2[C@H](O)[C@@H](CO)O[C@@]2(CO)O[C@H]2O[C@H](COC(=O)c3ccc(O)cc3)[C@@H](O)[C@H](O)[C@H]2O)cc(OC)c1OC, the Potency [1] was “inactive”, the Potency [2] was “inactive” and the Potency [3] was “inactive”. For the same molecule, the Potency [4] was “inactive”, the Potency [5] was “inactive” and the Potency [6] was “inactive”.
With C/C=C/C1=CC2=C(CO1)C(=O)[C@](C)(O)[C@H](OC(=O)c1c(O)cc(OC)c(O)c1C)C2 the Potency [1] was “inactive”, the Potency [2] was “inactive” and the Potency [3] was “inactive”. For the same molecule, the Potency [4] was 1.03 µM (active), the Potency [5] was “inactive” and the Potency [6] was “inactive”.
With C=C1CC/C=C(/CO)C(=O)C[C@@H]2[C@@H]1CC2(C)C the Potency [1] was “inactive”, the Potency [2] was “inactive” and the Potency [3] was “inactive”. The Potency [4] was “inactive”, the Potency [5] was “inactive” and the Potency [6] was “inactive”.
With C[C@@H]1CC[C@]2(C(=O)O[C@@H]3O[C@H](CO)[C@@H](O)[C@H](O)[C@H]3O)CC[C@]3(C)C(=CCC4[C@@]5(C)C[C@@H](O)[C@H](O)C(C)(C)C5CC[C@]43C)C2[C@]1(C)O (stereo partly specified) the Potency [1] was “inactive”, the Potency [2] was “inactive” and the Potency [3] was “inactive”. The Potency [4] was “inactive”, the Potency [5] was “inactive” and the Potency [6] was “inactive”.
In the case of C[C@@H]1C[C@H]2[C@@H]3CCC4=CC(=O)C=C[C@]4(C)[C@@]3(F)[C@@H](O)C[C@]2(C)[C@@]1(O)C(=O)COP(=O)(O)O, the Potency [1] is reported as “inactive”, the Potency [2] is reported as “inactive” and the Potency [3] is reported as “inactive”. The Potency [4] was “inactive”, the Potency [5] was “inactive” and the Potency [6] was “inactive”.
In the case of CC(=O)OC1C(O)CC(O[C@@H]2O[C@H](CO)[C@@H](O)[C@H](O)[C@H]2O)C2CCC3C(=O)OC(c4ccoc4)CC3(C)C21 (stereo partly specified), the Potency [1] is reported as “inactive”, the Potency [2] is reported as “inactive” and the Potency [3] is reported as “inactive”. The Potency [4] was “inactive”, the Potency [5] was “inactive” and the Potency [6] was “inactive”.
For C=C[C@H]1[C@H](O[C@@H]2O[C@H](CO)[C@@H](O)[C@H](O)[C@H]2O)OC=C2C(=O)OCC[C@]21O, the Potency [1] was “inactive”, the Potency [2] was “inactive” and the Potency [3] was “inactive”. For the same molecule, the Potency [4] was 11.7 µM (active), the Potency [5] was “inactive” and the Potency [6] was “inactive”.
In the case of COc1cc(C2c3cc(O)c(OC)cc3CC(CO)C2CO)ccc1O (stereo unspecified), the Potency [1] is reported as “inactive”, the Potency [2] is reported as “inactive” and the Potency [3] is reported as “inactive”. The Potency [4] was 8.26 µM (active), the Potency [5] was “inactive” and the Potency [6] was “inactive”.
With CC(C)NC[C@H](O)COc1ccc(CCOCC2CC2)cc1 the Potency [1] was “inactive”, the Potency [2] was “inactive” and the Potency [3] was “inactive”. The Potency [4] was “inactive”, the Potency [5] was “inactive” and the Potency [6] was “inactive”.
In the case of COc1ccc(C[C@H](N)C(=O)N[C@H]2[C@@H](O)[C@H](n3cnc4c(N(C)C)ncnc43)O[C@@H]2CO)cc1, the Potency [1] is reported as “inactive”, the Potency [2] is reported as “inactive” and the Potency [3] is reported as “inactive”. The Potency [4] was “inactive”, the Potency [5] was “inactive” and the Potency [6] was “inactive”.
For C=C1C[C@]23C[C@H]1CC[C@H]2[C@]1(C)CCC[C@@]2(CO)C(=O)O[C@H]([C@H]21)[C@@H]3O, the Potency [1] was “inactive”, the Potency [2] was “inactive” and the Potency [3] was “inactive”. The Potency [4] was “inactive”, the Potency [5] was “inactive” and the Potency [6] was “inactive”.
In the case of COc1cc(/C=C/C(=O)OC[C@H]2O[C@H](O[C@]3(CO)O[C@H](CO)[C@@H](O)[C@@H]3O)[C@H](O)[C@@H](O)[C@@H]2O)cc(OC)c1O, the Potency [1] is reported as “inactive”, the Potency [2] is reported as “inactive” and the Potency [3] is reported as “inactive”. The Potency [4] was “inactive”, the Potency [5] was “inactive” and the Potency [6] was “inactive”.
With CC(C)(O)C1CC=C(C(=O)OCC2OC(Oc3c(O)cc(C(=O)O)cc3O)C(O)C(O)C2O)CC1 (stereo unspecified) the Potency [1] was “inactive”, the Potency [2] was “inactive” and the Potency [3] was “inactive”. The Potency [4] was 0.822 µM (active), the Potency [5] was “inactive” and the Potency [6] was “inactive”.
In the case of O=C1N(CC2CCCCN2)CCN1c1ccccc1 (stereo unspecified), the Potency [1] is reported as “inactive”, the Potency [2] is reported as “inactive” and the Potency [3] is reported as “inactive”. For the same molecule, the Potency [4] was “inactive”, the Potency [5] was “inactive” and the Potency [6] was “inactive”.
For COC(=O)[C@H](OC(C)=O)[C@H]1C(C)(C)C(=O)[C@H]2CC3=C4CC(=O)O[C@@H](c5ccoc5)[C@]4(C)CCC3[C@@]1(C)C2=O (stereo partly specified), the Potency [1] was “inactive”, the Potency [2] was “inactive” and the Potency [3] was “inactive”. For the same molecule, the Potency [4] was “inactive”, the Potency [5] was “inactive” and the Potency [6] was “inactive”.
For C/C(=C\CO)CC/C=C(\C)C(=O)O[C@H]1[C@H](OC2OC=C(C(=O)O)C3CCC(C)(O)C23)O[C@H](CO)[C@@H](O)[C@@H]1O (stereo partly specified), the Potency [1] was “inactive”, the Potency [2] was “inactive” and the Potency [3] was “inactive”. The Potency [4] was 11.6 µM (active), the Potency [5] was “inactive” and the Potency [6] was “inactive”.
